Source: PubChem BioAssay (several laboratories)
An excerpt weighted towards active compounds, which were near 2.8% of everything screened.
p-CIP stab down = p/CIP protein destabilization | decrease of EGFP signal, % at 10 µM | AID 1984 | Q05BA5 | 290,000 compounds, 0.01% hits | F442A p/CIP-EGFP cells, EGFP fluorescence, 16 h;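 active = EGFP signal decrease of at least 30% at 10 µM or well 3 SD below plate mean, unless failing retest; inactive = the rest, including hits failing retest or dose response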
HIF activator = HIF pathway transcriptional activation | activation, % at 7.5 µM (by protocol) | 300,000 compounds, 0.32% hits | U2OS HRE-luciferase reporter, luminescence; normalized: DMSO 0%, desferrioxamine 100%;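 active = mean activation of at least 10% of the iron chelator positive control signal, with at least half of replicates also reaching 10%; inconclusive = mean and replicate majority disagree about reaching 10%; inactive = mean and most replicates under 10%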
PolyA inh = blocks polyadenylation in yeast reporter cells; activity score, % at 12 µM; 300,000 compounds, 0.02% hits; AID 1875; S. cerevisiae SKY197-pL101 polyadenylation reporter, beta-gal luminescence; efflux-impaired pdr1/pdr3 knockout yeast; score 100 = 6 SD above DMSO;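 active = lowest replicate activity score at least 50, where 100 means six control SD above control mean; inconclusive = lowest score under 50 but half or more replicates reach 50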;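 note: yeast exposed to compound for 9 h at 30 °C; higher score means more reporter readthrough which indicates perturbed polyadenylation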
Platelet DG rel = modulates dense granule release in human platelets; human platelet-rich plasma, SFLLRN dense granule ATP release, luminescence; inhibition, %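 (compounds screened at 7.5 µM in platelet-rich plasma)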; 300,000 compounds, 0.22% hits; AID 1663;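 active = mean replicate score, as percent of positive control, at or above 50; inconclusive = mean below 50 but at least one replicate at or above 50; inactive = mean and every replicate below 50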
AHR act = activates the human aryl hydrocarbon receptor | P35869 | AHR-responsive luciferase reporter cells, luminescence | activation, % at 5 µM | 320,000 compounds, 2.5% hits | AID 2796; in the data active = activation above about 47%;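 note: 0% = vehicle wells and 100% = reference agonist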
AHR act confirm = human AHR activation, confirmation. shares compounds with AHR act. human cells, AHR-responsive luciferase reporter, luminescence. activation, % at 9 µM. 2,300 compounds, 87% hits. AID 2845; in the data active = activation above about 49%;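 note: HepG2 hepatoma cells carrying a DRE-driven firefly luciferase reporter; 0% = vehicle wells and 100% = reference agonist wells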
PXR counter = PXR activation, counter-screen for AHR activators | shares compounds with AHR act | cell-based PXR reporter, luciferase luminescence | activation, % at 11.6 µM | 2,300 compounds, 88% hits | AID 434939; in the data active = activation above about 11%;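 note: human hepatoma DPX-2 cells expressing full-length human PXR; 0% = DMSO and 100% = reference agonist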
Target sequence (O75469 whole entry, looked up): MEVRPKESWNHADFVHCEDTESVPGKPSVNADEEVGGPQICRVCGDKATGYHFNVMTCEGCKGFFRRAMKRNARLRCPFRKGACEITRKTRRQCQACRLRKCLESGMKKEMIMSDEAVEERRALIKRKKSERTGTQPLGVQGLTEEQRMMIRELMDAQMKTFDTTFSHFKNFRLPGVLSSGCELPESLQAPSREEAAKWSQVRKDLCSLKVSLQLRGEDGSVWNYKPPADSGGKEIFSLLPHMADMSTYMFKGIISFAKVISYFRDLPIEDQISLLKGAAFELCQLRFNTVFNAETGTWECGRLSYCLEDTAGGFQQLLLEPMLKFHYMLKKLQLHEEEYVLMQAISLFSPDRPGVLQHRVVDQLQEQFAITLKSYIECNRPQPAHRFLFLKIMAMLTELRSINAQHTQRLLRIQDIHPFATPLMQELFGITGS
* = called active by the depositor; ? = inconclusive; nt = no result shown.

SMILES	p-CIP stab down	HIF activator	PolyA inh	Platelet DG rel	AHR act	AHR act confirm	PXR counter
CCCc1cc(=O)n2[nH]c(-c3cccc(Br)c3)cc2n1	-5	1	2	6	160*	166*	35*
COc1ccc(C)cc1NC(=O)c1ccc2c(c1)OCO2	-9	1	-12	1	104*	116*	26*
Cc1ccc(-c2cc(-c3ccccc3C)[nH]n2)c(O)c1	-5	nt	nt	nt	102*	136*	18*
Cn1c(N)c(C(=O)Nc2ccccc2F)sc1=S	-7	nt	-13	nt	115*	105*	nt
COC(=O)CCc1nc2ccccc2[nH]c1=O	4	-1	-6	-4	-2	nt	nt
Clc1ccccc1-c1nc2ccccc2c2nc3ccccc3n12	-23	0	-30	3	2	nt	nt
S=C(Nc1ccccc1)c1nc2ccccc2s1	0	2	-23	2	124*	142*	10
Fc1ccccc1/C=C/c1ccc2ccccc2n1	-6	-1	-20	42	89*	74*	7
CC(=O)N1CC=C2C(C#N)=C(N)C(C#N)(C#N)C(CCc3ccccc3)C2C1 (stereo unspecified)	-4	0	-19	5	80*	73*	24*
CCN(CC(=O)NCc1ccc(F)cc1)C(=O)CN1CCN(c2ccc(OC)cc2)CC1	-15	-1	-9	23	5	nt	nt
Cc1noc(C)c1S(=O)(=O)N(CC(=O)Nc1ccc2c(c1)OCO2)c1ccc(C(C)C)cc1	0	nt	nt	nt	80*	84*	159*
COc1ccc(C(=O)Nc2nc(N)n(-c3ccccc3)n2)cc1	1	-20	-12	0	7	nt	nt
Oc1c(C=NCc2ccc(F)cc2)[nH]c2ccc(Br)c(Cl)c12	-6	0	18	-2	81*	86*	31*
N/C(=N\OC(=O)c1cccc(Br)c1)c1ccccn1	9	-4	-11	-8	99*	95*	4
CC12CCC(=O)N1C(C(=O)Nc1nc3ccc(S(C)(=O)=O)cc3s1)CS2 (stereo unspecified)	9	0	5	-10	2	nt	nt
CCOC(=O)C1CCCN(C(=O)c2ccc(-c3ccc([N+](=O)[O-])cc3)o2)C1 (stereo unspecified)	nt	0	-21	-11	5	nt	nt
Cc1ccc(NCc2ccccc2OCc2ccccc2F)cc1	-3	0	-1	4	106*	82*	36*
S=C(NC1CCCC1)N1CCN(c2ccc(Cl)cc2)CC1	-3	0	-47	2	-4	nt	nt
S=C(NCCc1ccccc1)Nc1ccc(Br)cn1	-19	1	nt	0	17	nt	nt
CCCc1c(C(=O)Nc2ccc(N3CCOCC3)cc2)cnn1-c1ccccc1	-10	0	10	0	83*	102*	12*
COC(=O)N/N=C1/C/C(=N\NC(=O)OC)c2ccccc21	2	-1	-27	-2	115*	113*	9
O=c1[nH]c(-[n+]2ccc3ccccc3c2)c(/C=N/N=C(\[O-])c2ccccc2)s1	1	1	11	3	84*	50*	20*
CN(C(=O)c1ccc(NC(=O)Cc2cccc(NC(=O)C3CCCN(C(=O)C4CCC4)C3)c2)cc1)C1CCCC1 (stereo unspecified)	nt	nt	nt	nt	-1	nt	nt
CCOc1ccc(NC(=O)c2oc3ccccc3c2NC(=O)CC)cc1	-18	1	-12	-12	95*	58*	29*
O=C(CCc1nc2ccccc2c(=O)[nH]1)N1CCN(S(=O)(=O)c2ccc(Cl)c(C(F)(F)F)c2)CC1	nt	0	13	-2	3	nt	nt
SMILES	p-CIP stab down	HIF activator	PolyA inh	Platelet DG rel	AHR act	AHR act confirm	PXR counter
Cc1ccc2nc(SCC(=O)NCC3CCCO3)c(C#N)cc2c1 (stereo unspecified)	4	1	4	-4	5	nt	nt
COc1cccc(OC)c1NC(=O)CN(C)S(=O)(=O)c1ccc2c(c1)OCCO2	4	0	5	2	2	nt	nt
CCOC(=O)C1CCCN(c2oc(-c3ccc(OC)cc3)nc2C#N)C1 (stereo unspecified)	-4	-1	6	-4	14	nt	nt
COc1ccccc1NC(=O)c1ccc(Br)o1	-7	0	0	-1	33	nt	nt
CN(C)CCCn1c(=S)[nH]c2ccccc2c1=O	1	0	-3	11	0	nt	nt
Cc1cccc(-c2cc3nc(-c4ccccc4)cc(=O)n3[nH]2)c1	-2	3	-5	-5	89*	105*	34*
O=C(Nc1ccc(Cl)cn1)c1cccc(F)c1	-10	4	-1	3	3	nt	nt
CCn1c(NC(=O)C2CCCCC2)nc2ccccc21	3	0	-15	3	1	nt	nt
COc1ccc2c(c1)c(/C=N/Nc1nc3ccccc3[nH]1)c(C)n2C	-13	1	13	0	98*	63*	40*
CN(c1ccc(F)cc1)S(=O)(=O)c1ccc(Cl)c(C(=O)OCC(=O)NCc2ccco2)c1	-6	-1	-1	0	-1	nt	nt
COc1cccc(NC(=O)/C=C/c2ccc([N+](=O)[O-])cc2)c1	6	2	4	15	88*	91*	25*
COc1ccccc1-c1noc(-c2ccco2)n1	-22	3	-12	-3	90*	120*	17*
O=S1(=O)N=C2CCCCCN2C(c2ccc(Br)cc2)N1 (stereo unspecified)	-5	-3	12	12	-2	nt	nt
CC1Sc2ccc(S(=O)(=O)N(C)Cc3ccccc3)cc2NC1=O (stereo unspecified)	-4	0	-2	-12	1	nt	nt
Cc1c(C(=O)Nc2ccccn2)oc2ccccc12	-7	2	-5	11	115*	212*	21*
COc1ccc(OC)c2sc(NC(=O)C3=COCCO3)nc12	-19	0	9	4	98*	88*	6
COc1ccc(/C=N/Nc2nc3ccccc3[nH]2)cc1OC	2	4	17	-5	111*	86*	nt
Cc1ccc(C(=O)NC(=S)N2CCN(C)CC2)cc1Br	2	-2	0	3	nt	nt	nt
Cc1ccnc(NC(=O)c2cccc(OC(F)F)c2)n1	-1	2	39	5	16	nt	nt
CCCCc1cc2c(c(NC(C)=O)n1)c(=O)oc1ccccc12	7	0	-21	-31	94*	99*	nt
Cc1cc(OCC(=O)NNC(=O)c2cccnc2)cc(C)c1Cl	3	nt	nt	nt	nt	nt	nt
COc1ccc(Cc2nnc(NC(=O)c3cc(OC)cc(OC)c3)s2)cc1	10	-1	-9	2	82*	76*	12*
O=c1[nH]c(CSc2ccccn2)nc2c1cnn2-c1ccccc1	-4	2	-19	15	97*	71*	34*
O=c1c2ccccc2[nH]c(=S)n1CCc1ccccc1	-13	1	-23	-8	121*	159*	38*
